The structures appear in SMILES notation. Several values for one entry are separate records, joined by “and”; a condition that tells them apart may be missing. Equal values may be shown once. Records with an inconclusive call do not appear. Unmarked numbers belong to inactive results. Activity calls are given as the source filed them. Calls come from the whole dose curve; as a rule, active = well fitted cell-killing curve with a large enough effect; inconclusive = small, poorly fitted or top-dose-only effect, or effect the other way; inactive = flat fitted curve, though single readings scatter.
% is set by controls: 0 for no effect and ±100 for the full control effect; potency is the fitted concentration of half-maximal effect.

A short description of the test: qHTS assay for cell viability of HEK293 cells (AID 743288). Note: nearly all actives have a fitted effect of over 50% in size. Conditions: ATP luminescence (CellTiter-Glo), 18 h; max response: active compounds read low. An excerpt: National Center for Advancing Translational Sciences [NCATS]
NIH Chemical Genomics Center [NCGC]
U.S. Environmental Protection Agency [EPA]
National Institutes of Environmental Health Sciences [NIEHS]
National Toxicology Program [NTP]
U.S. Food and Drug Administration [FDA]
The CellTiter-Glo Luminescent Cell Viability Assay (Promega, Madison, WI) is a homogeneous method to determine the number of viable cells in culture based on quantitation of the ATP present, which signals the presence of metabolically active cells. This cell viability assay was used to screen environmental chemicals in the Hek293 cell line.
Tox21 Assay Protocol Summary:
Cell viability after compound treatment was measured using a luciferase-coupled ATP quantitation assay (CellTiter-Glo viability assay, Promega, Madison, WI) in parental HEK293 cells. Total intracellular ATP content corresponds to the number of metabolically competent cells after compound treatment. The cells were dispensed at 2,000 cells/5 uL/well in 1,536-well white/solid bottom assay plates using a Flying Reagent Dispenser (Aurora Discovery, San Diego, CA). The cells were incubated a minimum of 5 h at 37 C, followed by the addition of 23 nL of compounds dissolved in DMSO, positive controls or DMSO only using a pintool work station (Kalypsys, San Diego, CA). The assay plates were incubated for 18 h at 37 C, followed by the addition of 5 uL/well of CellTiter-Glo reagent. After 30 min incubation at room temperature, the luminescence intensity of the plates was measured using a ViewLux plate reader (PerkinElmer, Shelton, CT).
On the technique in general: qHTS replaces the single test concentration by a dilution series.
Take `CC(C)=CCC/C(C)=C\CO`: the max response is -0.935%. Consider `CC(=O)CC(=O)Nc1ccccc1C`, for which the max response was -10.9%. For the compound `O=C(O)C(Oc1ccc(Cl)cc1)Oc1ccc(Cl)cc1`, the max response was -2.57%. Still for that read-out and setting: under `CCOC(=O)c1ccccc1C` stands 0.0695%; under `COC(=O)C(C)Oc1ccc(Oc2ncc(C(F)(F)F)cc2Cl)cc1` (stereo not given), -21.9%; under `CCCCCCCCCCCCO`, -11.9%.

Regarding `OC1CCCCCCCCCCC1`, the max response is -8%.

With `CCCCOC(=O)[C@@H](C)Oc1ccc(Oc2ccc(C(F)(F)F)cn2)cc1`, the max response was -10% and -13.5%.

Turning to `CCCC[O][Al]([O]CCCC)[O]CCCC`, the max response was 5.37%. Consider `COC(=O)c1cccc(C(=O)OC)c1`, for which the max response is -8.05%. Same read-out and setting: to `c1ccc(B(c2ccccc2)c2ccccc2)cc1` belongs -15.9%. Same read-out and setting: under `Oc1ccc(Nc2ccccc2)cc1` stands -10.5%; under `CCCCCCCC/C=C\CCCCCCCC(=O)OC`, -6.3%. For `CCC(O)OCCCOC` (stereo not given), the max response is -3.1%.

Regarding `C[Si](C)(C)N[Si](C)(C)C`, the max response was -5.89%. On to `C[Si](C)(Cl)[Si](C)(C)Cl`, for which the max response was -5.72%.

On to `CC1(C)C(=O)N(Br)C(=O)N1Br`, for which the max response was -3.78%. The same measure, in the same setting: under `C=C(C)C(=O)OCCN(C)C` stands -8.88%; under `CCCCC(CC)COP(=O)(O)OCC(CC)CCCC` (stereo not given), -5.86%.

On to `C=C(C)C(=O)OCCOC(=O)C(=C)C`, for which the max response is -1.71%. For `COC(=O)c1ccccc1C(=O)O`, the max response was -13.6%. Same read-out and setting: to `CO[Si](OC)(OC)c1ccccc1` belongs -0.551%; to `Cc1ccc(N=Nc2c(O)ccc3ccccc23)c(C)c1`, -21.3%; to `NCCCCCCCCCCCC(=O)O`, 6.09%. On the same count and under the same terms, under `Cc1ccc(C(C)(C)C)c(O)c1` stands -6.81%; under `CN(C)Cc1cc(CN(C)C)c(O)c(CN(C)C)c1`, -7.71%. With `OCC(CO)(CO)COCC(CO)(CO)CO`, the max response was -12.4%. On the same count and under the same terms, to `CCCC/C=C/CCCCO` belongs -11.8%; to `O=C(O)c1cc2ccccc2cc1O`, -12.6%; to `Cl[Si](Cl)(c1ccccc1)c1ccccc1`, 1.19%. On the same count and under the same terms, to `COC(=O)c1ccccc1S(=O)(=O)NC(=O)Nc1nc(OC(F)F)cc(OC(F)F)n1` belongs 0.401%; to `CCC(=O)C1C(=O)CC(C(=O)O)CC1=O` (stereo not given), 6.24%; to `CCOC(=O)C1=NN(c2ccc(Cl)cc2Cl)C(C)(C(=O)OCC)C1` (stereo not given), -23.5%.

As for `C[Si]1(C)N[Si](C)(C)N[Si](C)(C)N1`, the max response was -3.76%. Same read-out and setting: under `CC(COCC(C)OC(=O)c1ccccc1)OC(=O)c1ccccc1` (stereo not given) stands -11.6%.

Turning to `C=CCCCCCCCCCCCC`, the max response is 5.27%. Take `Cc1cc(Cc2cc(C)cc(C(C)(C)C)c2O)c(O)c(C(C)(C)C)c1`: the Potency was 50.1 µM (active). On to `Cl[Si](Cl)(Cl)c1ccccc1`, for which the max response is -13.3%. `C[Si](Cl)(Cl)[Si](C)(Cl)Cl`: the max response is -7.2%.

In the case of `CSc1ccc(Cl)cc1`, the max response is -19.5%.

Values taken from PubChem BioAssay (NCATS).
